# Test results from the supplement of paper PMC10127200.
# Structures can show the parent of a compound that is named as a salt.
# Key:
# Test in all cases: Euclidean distance of Cell Painting phenotypic profile (signed KS, 77 features) to DMSO centroid (dimensionless distance); 5 or 10 uM (library dependent); higher = stronger phenotypic change vs DMSO (phenoactivity)
# Settings in all cases: 48 h
# 786-O = tested on: 786-O
# How it was run: (§1)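 Five cancer lines, together with a healthy fibroblast line, received library compounds for 48 h at a library-dependent 10 or 5 uM and 0.1% DMSO final. Harmony then derived 77 features from confocal 20X images (9 fields/well) of the stained cells, scoring each as a signed Kolmogorov-Smirnov statistic against same-plate vehicle wells. After plate-position correction, correlation weighting and replicate averaging at the top dose, phenoactivity was taken as each profile's Euclidean distance to the median vehicle profile.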
# A549 = tested on: A549
# How it was run: as §1
# DU145 = tested on: DU145
# How it was run: as §1
# FB = tested on: FB
# How it was run: as §1
# HEPG2 = tested on: HEPG2
# How it was run: as §1
# OVCAR4 = tested on: OVCAR4
# How it was run: as §1
SMILES,Euclidean distance (786-O),Euclidean distance (A549),Euclidean distance (DU145),Euclidean distance (FB),Euclidean distance (HEPG2),Euclidean distance (OVCAR4)
Cn1cnc2c(F)c(Nc3ccc(Br)cc3Cl)c(C(=O)NOCCO)cc21 [Selumetinib (AZD6244)],2.23,2.67,2.91,2.95,1.72,2.19
CC(C(=O)O)c1ccc(C(=O)c2ccccc2)s1 (centres undefined) [Tiaprofenic acid],1.13,0.629,0.684,0.967,0.859,0.857
COc1ccc2cc1Oc1ccc(cc1)C[C@H]1c3cc(c(OC)cc3CCN1C)Oc1c(O)c(OC)cc3c1[C@H](C2)N(C)CC3 [Fangchinoline],4.67,4.12,3.78,4.61,5.01,4.4
CC(=O)OCC[N+](C)(C)C [Acetylcholine Chloride],1.02,0.848,1.22,1,0.549,1.13
CC1=C(C(=O)OCCN(Cc2ccccc2)c2ccccc2)C(c2cccc([N+](=O)[O-])c2)C(P2(=O)OCC(C)(C)CO2)=C(C)N1 (centres undefined) [Efonidipine],1.73,1.93,1.02,0.739,0.968,0.999
O[C@@H](COc1cccc2ncccc12)CN1CCN(C2c3ccccc3[C@@H]3[C@H](c4ccccc42)C3(F)F)CC1 (some centres undefined),1.12,1.33,0.754,0.764,0.675,1.43
C[C@@H]1COCCN1c1cc(C2([S@](C)(=N)=O)CC2)nc(-c2cc[nH]c3nccc2-3)n1,2.52,2.73,2.21,3.12,2.29,2.88
c1ccc(-c2ccc(C(c3ccccc3)n3ccnc3)cc2)cc1 (centres undefined) [Bifonazole],1.54,1.43,1.19,1.17,0.639,1.31
Cc1ncc(-c2ccnc(Nc3ccc(S(C)(=O)=O)cc3)n2)n1C(C)C,2.6,3.78,3.05,3.19,3.09,3.43
CN(C)CCC(c1ccc(Cl)cc1)c1ccccn1 (centres undefined) [Chlorpheniramine Maleate],1.37,0.807,1.01,1.23,1.4,1.15
CC(C)N(CCCNC(=O)Nc1ccc(C(C)(C)C)cc1)C[C@H]1O[C@@H](n2cc(Br)c3c(N)ncnc32)[C@H](O)[C@@H]1O,0.633,1.32,1.19,1.58,1.15,0.804
NC(=O)[C@@H](CCC(F)(F)F)N(Cc1ccc(-c2ncon2)cc1F)S(=O)(=O)c1ccc(Cl)cc1,2.13,1.14,1.04,2.28,1.48,0.855
CC(C)(C)C(O)/C=C/c1ccc2c(c1)OCO2 (centres undefined) [Stiripentol],0.796,0.894,1.07,0.983,0.456,0.801
COc1cc2ncnc(Nc3ccc(Cl)cc3F)c2cc1OC,1.46,1.74,1.56,1.26,1.51,1.01
CC1(C)CCC2=C(O1)c1ccccc1C(=O)C2=O [Beta-Lapachone],3.88,5.17,7.8,4.08,4.33,5.57
C[C@H]1CNCCCN1S(=O)(=O)c1cccc2cncc(F)c12 [Ripasudil (K-115) hydrochloride dihydrate],2.28,0.784,2.78,2.01,1.34,1.12
CCCCC(F)(F)[C@@]1(O)CC[C@H]2[C@@H](CC(=O)[C@@H]2CCCCCCC(=O)O)O1 [Lubiprostone],1.06,1.09,1.21,1.29,0.966,1.1
O=C(O)c1cc(-c2ccc(F)cc2F)ccc1O [Diflunisal],1.47,0.745,1.05,1.06,0.706,1.71
CC[C@H]1OC(=O)[C@H](C)[C@@H](O[C@H]2C[C@@](C)(OC)[C@@H](O)[C@H](C)O2)[C@H](C)[C@@H](O[C@@H]2O[C@H](C)C[C@H](N(C)C)[C@H]2O)[C@](C)(O)C[C@@H](C)/C(=N\OCOCCOC)[C@H](C)[C@@H](O)[C@]1(C)O [Roxithromycin],1.03,0.649,0.699,1.1,0.654,1.42
COC(=O)CCC(=O)CN [Methyl Aminolevulinate Hydrochloride],1.52,0.774,0.717,0.88,0.566,1.34
Cc1cccc(C)c1NC(=O)C1CCCCN1C (centres undefined) [Mepivacaine HCl],1.26,0.773,0.454,1.28,0.483,0.914
O=C(O)/C=C/c1cnc[nH]1 [Urocanic acid],1.13,0.682,0.798,0.718,0.554,1.26
O=C1[C@H](CC[C@H](O)c2ccc(F)cc2)[C@@H](c2ccc(O)cc2)N1c1ccc(F)cc1 [Ezetimibe],1.74,1,3.08,1.36,2.26,1.34
C[C@H]1O[C@@H](n2cc(F)c(=O)[nH]c2=O)[C@H](O)[C@@H]1O [Doxifluridine],0.747,1.07,0.886,0.864,2.72,1.03
